Source: PubChem BioAssay
Activity calls are given as the source filed them.

Experiments:
[1] = small molecules captured by biotinylated probe aFSTL3 – biochemical, small-molecule microarray, fluorescence 635/667, stem cell growth factor project, primary screen (AID 1064); settings: higher = more signal;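 also: measures binding of the biotinylated anti-FSTL3 antibody to printed compounds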
[2] = binders from COS7 lysate, DM2A8 probe, primary screen, torsin A project, cell lysate, small-molecule microarray, fluorescence 635/667 (AID 1065); settings: higher = more signal, COS7 lysate expressing mutant human TOR1A
[3] = small molecules captured by biotinylated probe aFGF2 – biochemical, small-molecule microarray, fluorescence 635/667, stem cell growth factor project, primary screen (AID 1067); settings: higher = more signal;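 also: measures binding of biotinylated aFGF2 protein to printed compounds on slides; z-score merges feature fluorescence and signal-to-noise across triplicate slides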
[4] = small molecules captured by biotinylated probe aFGF10 – biochemical, small-molecule microarray, fluorescence 635/667, stem cell growth factor project, primary screen (AID 1071); settings: higher = more signal;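 also: score merges 667 nm spot intensity and signal to noise from triplicate slides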
[5] = biological target: Neurogenic locus notch homolog protein 2 (Homo sapiens) (UniProt Q04721); assay: small molecules binding Notch2 protein – biochemical, small-molecule microarray, 635 nm fluorescence, stem cell growth factors, primary screen (AID 1073); settings: higher = more signal
Neurogenic locus notch homolog protein 2 (Homo sapiens), sequence (Q04721 whole entry, looked up, canonical isoform): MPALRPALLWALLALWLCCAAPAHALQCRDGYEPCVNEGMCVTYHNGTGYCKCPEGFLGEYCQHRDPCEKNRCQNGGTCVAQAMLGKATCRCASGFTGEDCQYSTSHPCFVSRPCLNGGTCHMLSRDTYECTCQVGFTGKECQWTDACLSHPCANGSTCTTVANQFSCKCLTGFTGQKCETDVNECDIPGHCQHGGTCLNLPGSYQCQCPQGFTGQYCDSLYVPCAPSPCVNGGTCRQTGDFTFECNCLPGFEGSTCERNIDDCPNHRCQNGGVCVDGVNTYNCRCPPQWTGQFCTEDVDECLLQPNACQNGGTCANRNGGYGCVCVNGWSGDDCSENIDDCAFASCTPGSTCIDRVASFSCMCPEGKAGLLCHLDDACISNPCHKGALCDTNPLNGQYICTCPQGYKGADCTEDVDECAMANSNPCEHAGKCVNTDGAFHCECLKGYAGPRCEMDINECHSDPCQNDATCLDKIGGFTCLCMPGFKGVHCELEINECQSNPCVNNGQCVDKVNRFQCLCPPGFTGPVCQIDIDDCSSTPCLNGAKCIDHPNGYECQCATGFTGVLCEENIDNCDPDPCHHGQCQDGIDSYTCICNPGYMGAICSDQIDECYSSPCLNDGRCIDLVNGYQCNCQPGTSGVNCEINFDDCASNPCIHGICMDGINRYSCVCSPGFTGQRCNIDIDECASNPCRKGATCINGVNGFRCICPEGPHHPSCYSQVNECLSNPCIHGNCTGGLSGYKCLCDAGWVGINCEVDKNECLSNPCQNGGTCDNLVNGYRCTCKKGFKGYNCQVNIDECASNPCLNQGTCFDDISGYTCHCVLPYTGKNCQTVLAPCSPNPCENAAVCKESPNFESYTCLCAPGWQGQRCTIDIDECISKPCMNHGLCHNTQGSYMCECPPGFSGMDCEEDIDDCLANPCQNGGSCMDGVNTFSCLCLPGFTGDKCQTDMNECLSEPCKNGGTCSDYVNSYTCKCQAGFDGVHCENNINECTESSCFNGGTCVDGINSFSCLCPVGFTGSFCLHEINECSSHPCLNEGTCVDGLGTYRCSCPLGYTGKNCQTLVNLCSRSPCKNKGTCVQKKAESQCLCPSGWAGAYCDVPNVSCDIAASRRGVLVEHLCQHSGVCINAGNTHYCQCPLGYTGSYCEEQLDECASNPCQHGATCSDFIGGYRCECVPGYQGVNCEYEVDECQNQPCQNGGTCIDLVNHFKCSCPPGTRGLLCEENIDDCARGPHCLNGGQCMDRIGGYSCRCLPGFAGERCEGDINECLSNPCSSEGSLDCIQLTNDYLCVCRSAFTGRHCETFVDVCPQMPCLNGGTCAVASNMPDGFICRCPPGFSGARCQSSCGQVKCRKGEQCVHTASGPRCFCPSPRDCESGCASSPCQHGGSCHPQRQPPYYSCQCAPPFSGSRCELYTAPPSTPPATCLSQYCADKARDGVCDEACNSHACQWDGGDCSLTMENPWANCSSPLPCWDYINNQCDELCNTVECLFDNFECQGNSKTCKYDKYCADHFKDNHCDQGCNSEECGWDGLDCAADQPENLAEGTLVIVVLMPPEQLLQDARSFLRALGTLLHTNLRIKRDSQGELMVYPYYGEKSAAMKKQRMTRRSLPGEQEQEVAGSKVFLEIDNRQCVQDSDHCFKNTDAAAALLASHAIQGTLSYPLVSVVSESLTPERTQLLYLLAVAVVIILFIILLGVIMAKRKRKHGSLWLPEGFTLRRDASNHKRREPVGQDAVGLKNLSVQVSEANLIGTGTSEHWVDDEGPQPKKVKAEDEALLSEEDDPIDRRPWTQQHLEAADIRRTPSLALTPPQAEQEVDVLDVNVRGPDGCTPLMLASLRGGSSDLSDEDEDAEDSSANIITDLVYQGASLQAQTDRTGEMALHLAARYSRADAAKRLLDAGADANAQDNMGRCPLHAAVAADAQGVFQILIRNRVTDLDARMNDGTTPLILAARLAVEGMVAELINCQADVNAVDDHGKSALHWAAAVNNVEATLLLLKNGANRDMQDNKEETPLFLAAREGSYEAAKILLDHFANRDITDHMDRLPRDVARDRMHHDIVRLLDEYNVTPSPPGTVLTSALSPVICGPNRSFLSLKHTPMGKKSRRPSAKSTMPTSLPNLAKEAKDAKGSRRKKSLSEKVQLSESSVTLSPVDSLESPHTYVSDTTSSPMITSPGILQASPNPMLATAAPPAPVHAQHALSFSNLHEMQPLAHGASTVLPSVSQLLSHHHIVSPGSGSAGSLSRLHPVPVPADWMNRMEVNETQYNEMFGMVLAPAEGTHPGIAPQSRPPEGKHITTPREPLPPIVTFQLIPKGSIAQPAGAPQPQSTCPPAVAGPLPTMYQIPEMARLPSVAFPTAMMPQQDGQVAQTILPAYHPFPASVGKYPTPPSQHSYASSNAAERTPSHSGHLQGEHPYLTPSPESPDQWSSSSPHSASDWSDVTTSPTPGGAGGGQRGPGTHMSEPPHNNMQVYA

[6] = biological target: Pro-neuregulin-1, membrane-bound isoform (Homo sapiens) (UniProt Q02297); assay: small molecules binding neuregulin-1 protein – biochemical, small-molecule microarray, fluorescence 635/667, psychiatric disease protein project, primary screen (AID 1075); settings: NRG1 binding, 635 nm fluorescence, higher = more signal;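 also: score combines 667 nm spot fluorescence with signal to noise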
Pro-neuregulin-1, membrane-bound isoform (Homo sapiens), sequence (Q02297 whole entry, looked up, the tested form may be a part, canonical isoform): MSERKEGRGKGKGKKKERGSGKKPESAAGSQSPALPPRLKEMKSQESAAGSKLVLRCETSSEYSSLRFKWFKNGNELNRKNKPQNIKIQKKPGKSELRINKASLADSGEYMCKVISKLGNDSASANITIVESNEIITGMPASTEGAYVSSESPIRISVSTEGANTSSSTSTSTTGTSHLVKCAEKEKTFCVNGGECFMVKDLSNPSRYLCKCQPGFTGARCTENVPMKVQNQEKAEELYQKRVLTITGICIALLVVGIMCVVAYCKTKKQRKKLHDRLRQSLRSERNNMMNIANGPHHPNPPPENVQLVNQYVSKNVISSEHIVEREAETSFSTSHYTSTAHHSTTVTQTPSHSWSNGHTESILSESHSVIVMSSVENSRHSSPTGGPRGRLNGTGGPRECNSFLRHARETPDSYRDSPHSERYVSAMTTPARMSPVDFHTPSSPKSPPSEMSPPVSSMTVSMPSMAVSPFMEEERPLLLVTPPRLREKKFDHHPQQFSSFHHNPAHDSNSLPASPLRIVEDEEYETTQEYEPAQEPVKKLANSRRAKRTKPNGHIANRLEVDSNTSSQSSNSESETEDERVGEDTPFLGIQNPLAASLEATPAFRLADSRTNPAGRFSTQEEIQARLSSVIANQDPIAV

[7] = system: Neuregulin-1 EGF-like domain; assay: small molecules binding NRG1 EGF domain – biochemical, small-molecule microarray, 635 nm fluorescence, primary screen (AID 1081); settings: higher = more signal;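 also: binding of the protein to compounds printed on small-molecule microarray slides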
[8] = FRG1 expression reporter modulators in myotubes – cell-based, C2C12 myotubes, firefly/Renilla luciferase, luminescence, FRG1 inhibition for FSHD, primary screen (AID 1084); settings: FRG1 promoter luciferase, higher = more signal, called active from +8 up or from −8 down
[9] = small molecules captured by biotinylated probe aFST – biochemical, small-molecule microarray, fluorescence 635/667, stem cell growth factor project, primary screen (AID 1086); settings: higher = more signal;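 also: score merges 667 nm fluorescence with signal-to-noise of each printed compound spot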
[10] = binders of probe aHhip on microarray, primary screen, stem cell growth factor project, biochemical, small-molecule microarray, fluorescence 635/667 (AID 1087); settings: higher = more signal;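 also: score merges spot fluorescence at 667nm with spot signal to noise ratio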
[11] = system: PRMT1 (protein arginine N-methyltransferase 1); assay: small molecules binding arginine methyltransferase PRMT1 – biochemical, small-molecule microarray, 635 nm fluorescence, primary screen (AID 1088); settings: higher = more signal;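 also: binding of Prmt1 protein to compounds spotted on small-molecule microarray slides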
[12] = growth effects on S. cerevisiae YJM789 – YJM789 clinical isolate, OD600, 24 h, basal, primary screen (AID 1089); settings: higher = more signal, called active from +8 up or from −8 down;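 also: growth of clinical yeast isolate S. cerevisiae YJM 789 seeded 1000 cells per well; test concentration not given here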
[13] = S. pombe growth modifiers, basal conditions – strain 972, OD600, 24 h, no modulator, primary screen (AID 1090);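 also: basal condition with compound alone and no growth modifier present; test concentration not given here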; settings: S. pombe 972 growth, higher = more signal, called active from +8 up or from −8 down
[14] = budding yeast growth modifiers under rapamycin – strain BY4716, OD600, 96 h, primary screen (AID 1091); also: test concentration not given here; settings: S. cerevisiae BY4716 + rapamycin, higher = more signal, called active from +8 up or from −8 down
[15] = biological target: Torsin-1A-interacting protein 2 (Homo sapiens) (UniProt Q8NFQ8); assay: small molecules binding lysate-expressed LULL1 – cell lysate, human LULL1 lysate, 635/667 nm fluorescence, primary screen (AID 1092); settings: small-molecule microarray, hLULL1 lysate binding, 635 nm fluorescence; higher = more signal;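 also: probe is lysate of COS7 cells overexpressing human LULL1; score merges per-feature 667 nm fluorescence with signal-to-noise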
Torsin-1A-interacting protein 2 (Homo sapiens), sequence (Q8NFQ8 whole entry, looked up): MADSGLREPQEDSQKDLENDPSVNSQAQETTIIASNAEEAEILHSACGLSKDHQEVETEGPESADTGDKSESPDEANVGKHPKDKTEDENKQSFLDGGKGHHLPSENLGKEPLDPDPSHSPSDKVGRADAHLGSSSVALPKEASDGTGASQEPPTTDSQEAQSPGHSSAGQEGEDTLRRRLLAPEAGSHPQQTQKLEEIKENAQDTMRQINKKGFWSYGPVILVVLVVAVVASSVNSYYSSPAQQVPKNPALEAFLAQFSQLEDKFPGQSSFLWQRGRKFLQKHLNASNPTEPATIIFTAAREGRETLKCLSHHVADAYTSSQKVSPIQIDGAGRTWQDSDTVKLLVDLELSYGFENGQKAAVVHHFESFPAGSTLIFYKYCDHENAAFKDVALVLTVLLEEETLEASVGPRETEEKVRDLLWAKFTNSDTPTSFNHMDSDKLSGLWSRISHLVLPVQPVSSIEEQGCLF

[16] = optical density change of DRC41 E. coli – strain DRC41, OD650, 24 h, E. coli filamentation project, primary screen (AID 1093);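 also: MC1000 strain lacking acrAB efflux and sulA so SOS filamentation is blocked; test concentration not given here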; settings: E. coli DRC41 growth, higher = more signal, called active from +8 up or from −8 down
[17] = probe aLefty2 binding to arrayed compounds – biochemical, biotinylated probe, 635/667 nm fluorescence, primary screen (AID 1094); settings: small-molecule microarray, higher = more signal;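 also: score merges spot fluorescence near 667 nm with spot signal-to-noise ratio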
[18] = system: Noggin (protein binding on small-molecule microarray); assay: small molecules binding Noggin protein – biochemical, 635/667 nm fluorescence, primary screen (AID 1095); settings: 635 nm fluorescence, higher = more signal;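 also: score merges 667 nm feature fluorescence with signal to noise over triplicate slides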
[19] = biological target: Neurogenic locus notch homolog protein 3 (Homo sapiens) (UniProt Q9UM47); assay: small molecules binding NOTCH3 protein – biochemical, 635/667 nm fluorescence, primary screen (AID 1096); settings: small-molecule microarray, 635 nm fluorescence, higher = more signal
[20] = probe aEGFR binding to arrayed compounds – biochemical, biotinylated probe, 635/667 nm fluorescence, primary screen (AID 1097); settings: small-molecule microarray, higher = more signal;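 also: probe is a biotinylated anti-EGFR antibody binding compounds printed on slides; score combines fluorescence near 667 nm and signal to noise of each spot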

Structure (SMILES)	composite z-score [1]	composite z-score [2]	composite z-score [3]	composite z-score [4]	composite z-score [5]	composite z-score [6]	composite z-score [7]	z-score [8]	composite z-score [9]	composite z-score [10]	composite z-score [11]	z-score [12]	z-score [13]	z-score [14]	composite z-score [15]	z-score [16]	composite z-score [17]	composite z-score [18]	composite z-score [19]	composite z-score [20]
CCOc1cc(C(O)C2C=CC3C(=O)N(C4CCCCC4)C(=O)C3N2Nc2ccc(OC)cc2)ccc1O (stereo not given)	0.26	0.456	0.0465	0.339	1.64	1.72	1.28	1.79 (inactive)	0.775	-0.132	1.17	-0.344 (inactive)	-0.118 (inactive)	-0.129 (inactive)	3.21	-0.0874 (inactive)	0.0252	0.163	1.05	0.0295
C=CCOC(=O)[C@@H]1[C@H]2C(=O)O[C@H](c3ccccc3)[C@H](c3ccccc3)N2[C@H](c2ccc(OCCOC(=O)[C@H]3C[C@H]4C(=O)N[C@@H](CCCCN(C)C)C(=O)N4[C@H]3c3cccc(OCCO)c3)cc2)[C@@]12C(=O)Nc1ccc(I)cc12	0.0594	1.24	-0.0308	0.526	0.59	1.55	1.32	0.842 (inactive)	0.312	0.064	1.56	0.95 (inactive)	0.688 (inactive)	3.87 (inactive)	2.81	0.0565 (inactive)	-0.0216	1.03	1.08	-0.105
COCCOC(=O)N1C(=O)[C@@]2(c3cc(C#CC4(O)CCCCCC4)ccc31)[C@H](C(N)=O)[C@H]1C(=O)O[C@H](c3ccccc3)[C@H](c3ccccc3)N1[C@@H]2c1ccc(O)cc1	-0.353	0.516	-0.0494	0.544	0.618	0.446	1.28	0.116 (inactive)	0.33	0.192	1.55	0.121 (inactive)	0.182 (inactive)	0.523 (inactive)	2.41	-0.426 (inactive)	-0.0009	1.53	1.12	-0.0418
C=CCOC(=O)[C@H]1[C@@H]2C(=O)O[C@@H](c3ccccc3)[C@@H](c3ccccc3)N2[C@@H](c2ccc(OCCOC(=O)[C@H]3C[C@H]4C(=O)N[C@@H](Cc5ccccc5)C(=O)N4[C@H]3c3cccc(OCCO)c3)cc2)[C@]12C(=O)Nc1ccc(I)cc12	-0.36	0.876	0.0422	0.66	0.118	1.35	1.21	0.633 (inactive)	0.0086	0.122	1.54	0.731 (inactive)	1 (inactive)	4 (inactive)	2.36	-0.0451 (inactive)	-0.185	1.91	1.09	-0.067
COc1ccc(C(O)C2C=CC3C(=O)N(c4ccccc4)C(=O)C3N2Nc2ccc(C#N)cc2)c2ccccc12 (stereo not given)	0.983	0.707	0.0785	0.337	1.6	1.96	1.11	0.757 (inactive)	1.2	0.0515	1.35	-1.89 (inactive)	2.35 (inactive)	0.906 (inactive)	3.38	-0.945 (inactive)	0.397	0.238	1.08	-0.0424
O=C(O)[C@]1(Cc2ccccc2)N=C(c2ccc(OCCCO)cc2)O[C@@H]1c1ccccc1	0.428	-1.31	-0.135	-0.321	0.0148	1.45	0.847	-0.737 (inactive)	0.378	-0.164	-1.27	0.624 (inactive)	-0.695 (inactive)	0.286 (inactive)	1.55	0.377 (inactive)	-0.143	-0.849	-0.786	-0.208
CC(=O)NCCCC[C@@H]1NC(=O)[C@@H]2C[C@H](C(=O)O)[C@H](c3ccc(O)cc3)N2C1=O	0.736	-1.54	-0.174	-1.07	-1.09	0.78	1.42	0.785 (inactive)	-0.765	-0.372	-0.728	0.611 (inactive)	1.36 (inactive)	0.442 (inactive)	2.17	0.129 (inactive)	0.0208	-1.42	-1.27	-0.322
CN(C)CCCNC(=O)[C@@]1(c2ccc([N+](=O)[O-])cc2)CC(=O)N(CC23CC4CC(CC(C4)C2)C3)[C@@H]1c1ccc(CO)cc1	1.47	1.15	0.301	0.143	0.904	1.38	1.35	-2.36 (inactive)	1.92	0.635	1.53	-22.2 (active)	-20.2 (active)	-4.03 (inactive)	3.39	-0.279 (inactive)	0.969	1.32	1.05	0.0529
COc1cc(CO)cc(I)c1O[C@H]1C=C(C(=O)NCCO)C[C@@H](NCc2ccccc2F)[C@@H]1O	-0.267	0.644	0.0232	1.17	0.161	0.321	0.989	-1.05 (inactive)	0.0915	-0.0645	1.13	2.24 (inactive)	-3.89 (inactive)	0.519 (inactive)	0.491	1.77 (inactive)	-0.0943	1.05	0.75	-0.151
COCCOC(=O)N1C(=O)[C@@]2(c3cc(C#CC4=CCCCC4)ccc31)[C@H](c1ccccc1OCCO)N1[C@H](c3ccccc3)[C@H](c3ccccc3)OC(=O)[C@H]1[C@@H]2C(=O)N1CCc2cc(OC)c(OC)cc2C1	-0.516	0.433	0.0571	0.515	1.18	0.319	1.07	-0.202 (inactive)	0.401	-0.521	1.55	1.83 (inactive)	0.819 (inactive)	3.63 (inactive)	0.889	-0.0749 (inactive)	-0.479	0.676	1.08	-0.33
